According to PubChem BioAssay AID1159580 (chemical genetic matrix, 2015):
About 2,000 (36%) of roughly 5,500 compounds were called active. Another 18% or so got no clear call; they are omitted. Rule as the data show it: active = normalized growth mostly below about 0.91 (no sharp cut-off); inconclusive = no clear call, values can overlap the other calls; inactive = mostly above about 0.92. The list shows a part of the results.

Test: chemical genetic growth profiling, strain panel (AID 1159580);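 also: tested at 20 µM; growth read once vehicle control cultures reached saturation at 30 °C; 1 = growth at the plate median or of vehicle wells; lower values mean less growth of the strain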
Settings: S. cerevisiae deletion strains, growth OD

Measured: normalized growth

CC1(C)C(=O)N(CCN2CCC(C(=O)c3ccc(F)cc3)CC2)c2ccccc21
inactive: locus YAL013W, strain DEP1, active compounds read low 0.998 | locus YAL040C, strain CLN3, active compounds read low 1.01 | locus YCL061C, strain MRC1 (second series), active compounds read low 0.999 | locus YDR150W, strain NUM1, active compounds read low 0.998 | locus YDR363W, strain ESC2, active compounds read low 0.992 | locus YER002W, strain NOP16, active compounds read low 1.01 | locus YGR229C, strain SMI1, active compounds read low 0.993 | locus YNL128W, strain TEP1, active compounds read low 1.03 | locus YNL175C, strain NOP13, active compounds read low 1.02 | locus YNL197C, strain WHI3, active compounds read low 1.02 | locus YNL224C, strain SQS1, active compounds read low 1.02 | locus YNL322C, strain KRE1, active compounds read low 1 | locus YOR083W, strain WHI5 (second series), active compounds read low 0.969 | locus YPL055C, strain LGE1, active compounds read low 0.982
